Assay results reported in PubChem BioAssay.
Activity calls are given as the source filed them.

What was measured:
[1] = E. coli DRC41 culture turbidity changes, primary screen, E. coli filamentation inducer project, strain DRC41, OD650, 48 h (AID 1152);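 note: E. coli MC1000 strain DRC41 lacking acrAB efflux pump and sulA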; details: E. coli DRC41 (acrAB sulA), higher = more signal, called active from +8 up or from −8 down
[2] = small-molecule binders of probe aLefty1, primary screen, biochemical, small-molecule microarray, 635/667 nm fluorescence (AID 1153); details: higher = more signal;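 note: score merges spot fluorescence with signal-to-noise ratio from the scanned slide images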
[3] = PSAC antagonists in infected red cells, primary screen, cell-based, P. falciparum Indochina, OD700, 1 h (AID 1154); details: P. falciparum Indochina infected RBC osmotic lysis, higher = more signal, called active from +8 up or from −8 down
[4] = PSAC antagonists in infected red cells, primary screen, cell-based, P. falciparum Indochina, OD700, 2 h (AID 1155);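 note: lysis reports solute entry through the parasite surface anion channel PSAC; channel blockers reduce lysis of infected cells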; details: P. falciparum Indochina infected erythrocytes, osmotic lysis OD700; higher = more signal, called active from +8 up or from −8 down
[5] = osmotic lysis modulators in infected erythrocytes, primary screen, PSAC antagonist project, cell-based, P. falciparum Indochina, OD700, 3 h (AID 1156); details: higher = more signal, called active from +8 up or from −8 down
[6] = PSAC antagonists in infected red cells, primary screen, cell-based, P. falciparum Indochina, OD700, 18 h (AID 1157); details: P. falciparum Indochina infected erythrocytes, osmotic lysis OD700, 18 h; higher = more signal, called active from +8 up or from −8 down
[7] = modulators of S6 phosphorylation in cells, primary screen, cell-based, A549, cytoblot, luminescence, serum-stimulated (AID 1158); details: A549 phospho-S6 cytoblot, 5 h, higher = more signal;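 note: serum-stimulated A549 lung adenocarcinoma cells; signal is phosphorylated S6 detected by cytoblot immunostaining with HRP secondary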
[8] = target: NADPH oxidase 2 (Homo sapiens) (UniProt P04839); test: NOX2-dependent H2O2 signal modulators, primary screen, NOX inhibitor project, cell-based, HEK293-NOX2, PMA-stimulated, Amplex Red fluorescence (AID 1159); details: 45 min, higher = more signal, called active from +8 up or from −8 down; note: test concentration not given here
NADPH oxidase 2 (Homo sapiens), sequence (P04839 whole entry, looked up): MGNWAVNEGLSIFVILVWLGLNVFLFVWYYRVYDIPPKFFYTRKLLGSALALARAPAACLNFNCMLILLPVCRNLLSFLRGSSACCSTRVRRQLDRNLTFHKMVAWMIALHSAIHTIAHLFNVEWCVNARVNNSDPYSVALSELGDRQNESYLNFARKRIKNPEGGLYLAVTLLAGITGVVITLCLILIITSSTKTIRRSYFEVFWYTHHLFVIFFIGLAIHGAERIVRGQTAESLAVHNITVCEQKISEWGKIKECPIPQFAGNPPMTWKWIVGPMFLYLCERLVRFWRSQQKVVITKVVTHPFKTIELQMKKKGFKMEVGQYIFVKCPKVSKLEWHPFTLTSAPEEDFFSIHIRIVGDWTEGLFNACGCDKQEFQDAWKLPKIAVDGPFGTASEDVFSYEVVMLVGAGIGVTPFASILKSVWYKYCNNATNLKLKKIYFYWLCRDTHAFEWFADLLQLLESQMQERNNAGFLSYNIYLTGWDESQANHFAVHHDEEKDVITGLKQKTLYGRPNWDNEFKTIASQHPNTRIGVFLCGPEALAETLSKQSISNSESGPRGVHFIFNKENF

[9] = target: NADPH oxidase 4 (Homo sapiens) (UniProt Q9NPH5); test: NOX4-dependent H2O2 signal modulators, primary screen, NOX inhibitor project, cell-based, HEK293-NOX4, tetracycline-induced, Amplex Red fluorescence (AID 1160); details: 45 min, higher = more signal, called active from +8 up or from −8 down
NADPH oxidase 4 (Homo sapiens), sequence (Q9NPH5 whole entry, looked up): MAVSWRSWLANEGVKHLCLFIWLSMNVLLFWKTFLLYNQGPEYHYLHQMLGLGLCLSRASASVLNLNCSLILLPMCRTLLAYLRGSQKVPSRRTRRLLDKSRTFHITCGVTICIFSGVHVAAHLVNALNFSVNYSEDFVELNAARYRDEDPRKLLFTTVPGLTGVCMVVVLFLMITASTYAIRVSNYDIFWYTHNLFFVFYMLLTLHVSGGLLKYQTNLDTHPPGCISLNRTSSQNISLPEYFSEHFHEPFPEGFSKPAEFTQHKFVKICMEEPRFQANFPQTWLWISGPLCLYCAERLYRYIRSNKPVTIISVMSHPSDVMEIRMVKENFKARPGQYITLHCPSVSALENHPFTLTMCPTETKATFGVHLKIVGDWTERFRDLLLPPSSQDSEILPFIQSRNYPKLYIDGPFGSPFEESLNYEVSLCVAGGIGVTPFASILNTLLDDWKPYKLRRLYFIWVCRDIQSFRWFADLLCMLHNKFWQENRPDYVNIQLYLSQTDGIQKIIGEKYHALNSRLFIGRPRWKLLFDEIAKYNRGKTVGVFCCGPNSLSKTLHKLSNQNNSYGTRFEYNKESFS

[10] = target: NADPH oxidase 5 (Homo sapiens) (UniProt Q96PH1); test: NOX5-dependent H2O2 signal modulators, primary screen, NOX inhibitor project, cell-based, HEK293-NOX5, Amplex Red fluorescence (AID 1161); details: HEK293-NOX5, ionomycin, 45 min, higher = more signal
NADPH oxidase 5 (Homo sapiens), sequence (Q96PH1 whole entry, looked up): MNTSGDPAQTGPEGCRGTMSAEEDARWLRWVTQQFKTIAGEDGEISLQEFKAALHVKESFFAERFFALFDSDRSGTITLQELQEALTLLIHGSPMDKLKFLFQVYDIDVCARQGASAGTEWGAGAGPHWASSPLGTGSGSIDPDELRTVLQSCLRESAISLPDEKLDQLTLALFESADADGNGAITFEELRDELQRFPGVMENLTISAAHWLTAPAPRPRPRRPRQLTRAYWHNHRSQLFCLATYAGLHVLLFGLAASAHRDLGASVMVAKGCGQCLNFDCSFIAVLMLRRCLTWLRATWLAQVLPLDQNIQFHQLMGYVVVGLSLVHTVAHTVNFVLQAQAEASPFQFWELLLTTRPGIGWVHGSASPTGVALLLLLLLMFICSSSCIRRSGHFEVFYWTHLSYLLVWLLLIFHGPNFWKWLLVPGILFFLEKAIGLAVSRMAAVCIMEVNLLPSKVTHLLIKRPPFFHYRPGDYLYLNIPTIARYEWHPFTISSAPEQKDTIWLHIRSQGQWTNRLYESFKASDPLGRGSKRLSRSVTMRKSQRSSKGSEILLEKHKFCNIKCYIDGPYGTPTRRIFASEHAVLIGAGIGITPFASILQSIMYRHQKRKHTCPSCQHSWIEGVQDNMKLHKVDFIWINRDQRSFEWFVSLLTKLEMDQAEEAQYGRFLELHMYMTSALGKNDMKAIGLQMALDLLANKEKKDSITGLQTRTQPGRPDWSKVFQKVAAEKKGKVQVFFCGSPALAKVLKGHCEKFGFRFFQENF

[11] = A549 cell viability effects, profiling panel, calcein-AM fluorescence, 48 h, basal (AID 1162); details: higher = more signal; note: test concentration not given here
[12] = adipocyte viability effects, profiling panel, cell-based, 3T3-L1 adipocytes, calcein-AM fluorescence, 48 h, basal (AID 1163); details: 3T3-L1 adipocytes viability, higher = more signal; note: test concentration not given here
[13] = HepG2 cell viability effects, profiling panel, calcein-AM fluorescence, 48 h, basal (AID 1164); details: higher = more signal; note: test concentration not given here
[14] = MM1S cell viability effects, profiling panel, calcein-AM fluorescence, 48 h, basal (AID 1165); details: higher = more signal;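 note: viability of MM1S multiple myeloma cells under basal unstimulated conditions; test concentration not given here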
[15] = basal RPMI8226 viability, no added stimulus, profiling panel, cell-based, calcein-AM fluorescence, 48 h, PK04 Diversity Set (AID 1166); details: RPMI8226 myeloma viability, higher = more signal;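 note: cells grown under basal conditions without added stimulus; test concentration not given here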
[16] = basal HepG2 mitochondrial membrane potential changes, profiling panel, cell-based, JC-1 fluorescence, 24 h, 100 nL compound (AID 1167); details: higher = more signal; note: test concentration not given here
[17] = basal 3T3-L1 adipocyte mitochondrial potential changes, profiling panel, cell-based, JC-1 fluorescence, 3T3-L1 adipocytes, 24 h, 100 nL compound (AID 1168); details: JC-1 mitochondrial fluorescence, higher = more signal, called active from +8 up or from −8 down; note: test concentration not given here
[18] = basal RPMI8226 mitochondrial membrane potential changes, profiling panel, cell-based, JC-1 fluorescence, 24 h, 100 nL compound (AID 1169); details: RPMI8226 myeloma, JC-1 mitochondrial potential fluorescence, higher = more signal; note: test concentration not given here
[19] = basal MM1S mitochondrial membrane potential changes, profiling panel, cell-based, JC-1 fluorescence, 24 h, 100 nL compound (AID 1170); details: higher = more signal; note: test concentration not given here
[20] = A549 lung cancer cell viability effects, profiling panel, resazurin fluorescence, 24 h, PK04 Diversity Set (AID 1171); details: higher = more signal, called active from +8 up or from −8 down; note: test concentration not given here

Row | SMILES | z-score [1] | composite z-score [2] | z-score [3] | z-score [4] | z-score [5] | z-score [6] | z-score [7] | z-score [8] | z-score [9] | z-score [10] | z-score [11] | z-score [12] | z-score [13] | z-score [14] | z-score [15] | z-score [16] | z-score [17] | z-score [18] | z-score [19] | z-score [20]
1 | COc1ccc([Si](C)(C)[C@@H]2[C@@H](CC(=O)N3CCC[C@H]3CO)O[C@]3(C(=O)N(C)c4c(Br)cc(C)cc43)[C@H]2C)cc1 | -0.674 (inactive) | -0.251 | 5.59 (inactive) | 0.576 (inactive) | 0.405 (inactive) | 0.768 (inactive) | -0.415 | 1.73 (inactive) | 1.17 (inactive) | 3.69 | 0.49 | 0.406 | 1.03 | -0.929 | -1.04 | 1.02 | 0.0349 (inactive) | -0.489 | -0.0745 | 0.206 (inactive)
2 | COCCOC(=O)N1C(=O)[C@@]2(c3cc(C#Cc4ccc(OC)cc4)ccc31)[C@H](C(=O)N1CCN(c3ncccn3)CC1)[C@H]1C(=O)O[C@H](c3ccccc3)[C@H](c3ccccc3)N1[C@@H]2c1ccc(O)cc1 | 0.831 (inactive) | 0.0773 | 1.39 (inactive) | -0.306 (inactive) | -0.119 (inactive) | -0.541 (inactive) | 1.59 | 0.586 (inactive) | 0.19 (inactive) | 1.98 | 1.23 | 1.26 | 0.986 | 0.973 | 0.806 | -0.013 | 2.2 (inactive) | 0.157 | 0.193 | 1.31 (inactive)
3 | O=C(O)[C@@]1(Cc2ccccc2)N=C(c2ccc(OCCCO)cc2)O[C@H]1c1ccccc1 | 0.922 (inactive) | -0.251 | 3.67 (inactive) | 0.132 (inactive) | -0.466 (inactive) | 0.445 (inactive) | -0.134 | 0.18 (inactive) | 0.864 (inactive) | 1.33 | 0.83 | -0.664 | -0.235 | 0.275 | 0.237 | 0.628 | 1.29 (inactive) | -0.182 | -0.558 | 0.575 (inactive)
4 | CCOC(=O)C1=CC[C@@H](c2ccccc2Cl)N(S(=O)(=O)c2ccc(C)cc2)C1 | 0.0023 (inactive) | 0.276 | 4.85 (inactive) | -0.477 (inactive) | -0.981 (inactive) | -1.69 (inactive) | 0.676 | 0.358 (inactive) | -0.832 (inactive) | -0.93 | -0.378 | -0.529 | 0.15 | -1.63 | -1.51 | 4.34 | -0.0958 (inactive) | -0.329 | -1.99 | -0.561 (inactive)
